Consider 26 compounds from PubChem BioAssay (NCATS).

Experiment in all cases: qHTS profiling for inhibitors of Plasmodium falciparum proliferation (AID 504749); also: nearly all actives have a fitted effect of over 60% in size
Holding throughout (details): P. falciparum in erythrocytes, SYBR Green DNA, 72 h; series mostly up to 28.7 µM
On the technique in general: In qHTS, concentration-response curves come from the screen itself.

For one assay, the system named is CP211. In short, it runs like this:
(§1)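 Infected RBCs, 0.3% parasitemia/2.5% Hct final; cpd 72 h, 37 C, 5% CO2; lysis buffer with saponin/triton/SYBR Green I, o/n RT dark; FI 485/535; norm. to artemisinin (0.29 uM) and DMSO.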

The test system of a further assay is CP217. In short, it runs like this: as §1
The subject of the next assay is CP237. In short, it runs like this:
as §1

The next assay concerns CP238. In short, it runs like this:
as §1

A further assay relates to CP247. In short, it runs like this:
as §1

The test system of another assay is CP250. In short, it runs like this: as §1
Another assay has as its system CP252. The procedure, abridged:
as §1

The test system of the next assay is CP256. In short, it runs like this: as §1
In the next assay the test system is CP215. The procedure, abridged:
as §1

Results filed as inconclusive are left out. The source made the active and inactive calls. Calls follow the shape of the dose curve; as a rule, active = well fitted inhibition curve with a large enough effect; inconclusive = small, poorly fitted or top-dose-only effect; inactive = flat fitted curve, though single readings scatter.
Potency is read from the fitted curve at half-maximal effect.

With `O=C1c2ccccc2-c2n[nH]c3cccc1c23`, the Potency entry in the assay on CP211, in the assay with CP217, with CP237, in the assay with CP238, in the assay on CP247 and in the assay on CP250 was “inactive” throughout. Further, the Potency result in the assay with CP252 and with CP256 was “inactive” throughout.
For `CN(c1nccc(=O)[nH]1)C1CCN(c2nc3ccccc3n2Cc2ccc(F)cc2)CC1`, the Potency result in the assay with CP237, in the assay on CP238, in the assay with CP250, in the assay on CP252 and in the assay on CP256 was “inactive” in each case.
On to `CN(C)C(=O)COC(=O)Cc1ccc(OC(=O)c2ccc(N=C(N)N)cc2)cc1`, for which the Potency entry in the assay on CP211, in the assay with CP217, with CP237, in the assay on CP238, in the assay with CP247 and in the assay with CP250 was “inactive” throughout. For the same compound, the Potency entry with CP252 and in the assay with CP256 was “inactive” throughout.
Regarding `CC1=C(C)C(=O)C(C(CCCCCC(=O)O)c2ccccc2)=C(C)C1=O` (stereo not drawn), the Potency result with CP237, with CP238 and in the assay with CP256 was “inactive” each time. Moreover, the Potency in the assay on CP247 is 3.98 µM (active).
With `CCCCCCCCOc1ccccc1C(=O)Nc1ccc(C(=O)OCC[N+](C)(CC)CC)cc1`, the Potency in the assay on CP217 was 10 µM (active); in the assay with CP237, 7.94 µM (active); in the assay with CP238, 8.91 µM (active); in the assay on CP247 it was 10 µM (active).
Turning to `CC(C)c1ccc2oc3nc(N)c(C(=O)O)cc3c(=O)c2c1`, the Potency entry in the assay on CP211, in the assay with CP215, with CP237, in the assay with CP238 and with CP256 was “inactive” each time. Further, in the assay with CP247, the Potency is 5.62 µM (active).
On to `CC[C@]1(O)C[C@H]2CN(CCc3c([nH]c4ccccc34)[C@@](C(=O)OC)(c3cc4c(cc3OC)N(C=O)[C@H]3[C@@](O)(C(=O)OC)[C@H](OC(C)=O)[C@]5(CC)C=CCN6CC[C@]43[C@@H]65)C2)C1`, for which the Potency in the assay with CP211 was 2.13 µM (active); in the assay on CP217, 4.47 µM (active); in the assay on CP237, 0.0501 µM (active); in the assay on CP238 it was 2.24 µM (active); in the assay with CP250 it was 3.55 µM (active); in the assay on CP252, 3.55 µM (active). Moreover, the Potency in the assay on CP256 is 2.24 µM (active).
Take `O=C(O)c1cccnc1Nc1cccc(C(F)(F)F)c1`: the Potency entry in the assay on CP211, with CP215, in the assay on CP217, in the assay with CP237, in the assay on CP238 and with CP247 was “inactive” in each case. The Potency entry in the assay on CP250, with CP252 and in the assay with CP256 was “inactive” each time.
Take `Cc1nc2n(c(=O)c1CCN1CCC(c3noc4cc(F)ccc34)CC1)CCCC2`: the Potency entry with CP211, in the assay with CP215, in the assay on CP217, with CP238, with CP247 and in the assay with CP250 was “inactive” in each case. The Potency entry in the assay on CP252 and with CP256 was “inactive” each time.
Consider `CNC[C@@H](O)[C@@H](O)[C@H](O)[C@H](O)CO`, for which the Potency entry with CP211, with CP215, with CP217, in the assay with CP237, in the assay on CP238 and in the assay with CP247 was “inactive” throughout. The Potency result in the assay on CP250, in the assay with CP252 and in the assay on CP256 was “inactive” throughout.
`C[Se]CCC(N)C(=O)O` (stereo not drawn): the Potency result in the assay with CP211, in the assay on CP217, in the assay with CP237, in the assay on CP238, with CP247 and with CP250 was “inactive” throughout. The Potency result in the assay with CP252 is “inactive”.
For `NNc1nncc2ccccc12`, the Potency entry in the assay on CP211, with CP217, in the assay with CP238 and with CP252 was “inactive” in each case.
Consider `CNC[C@H](O)c1ccc(O)c(O)c1`, for which the Potency entry in the assay with CP211, with CP217, in the assay with CP237, in the assay on CP238, in the assay on CP247 and in the assay on CP250 was “inactive” each time. Further, the Potency result with CP252 and in the assay with CP256 was “inactive” in each case.
As to `O=C(O)c1cn(-c2ccc(F)cc2)c2cc(N3CCNCC3)c(F)cc2c1=O`, the Potency entry in the assay on CP217, in the assay with CP247 and in the assay on CP250 was “inactive” in each case.
For `N=C(N)c1ccc2cc(OC(=O)c3ccc(N=C(N)N)cc3)ccc2c1`, the figures for the Potency in the assay with CP237 and with CP247 were 7.08 µM (active) and 8.91 µM (active), respectively. The Potency entry in the assay on CP250 was “inactive”.
Turning to `COc1ccc2cc([C@H](C)C(=O)O)ccc2c1`, the Potency result in the assay on CP211, with CP215, in the assay on CP217, with CP238, with CP247 and in the assay on CP250 was “inactive” in each case. Moreover, the Potency result in the assay with CP252 and in the assay with CP256 was “inactive” each time.
In the case of `Cc1nc(Nc2ncc(C(=O)Nc3c(C)cccc3Cl)s2)cc(N2CCN(CCO)CC2)n1`, the Potency entry in the assay on CP238 and in the assay with CP256 was “inactive” throughout.
For `CCc1nc(N)nc(N)c1-c1ccc(Cl)cc1`, the Potency result in the assay with CP238, in the assay with CP250 and in the assay on CP256 was “inactive” in each case.
As to `CN1CCC(=C2c3ccccc3CCc3sccc32)CC1`, the Potency entry with CP250 was “inactive”.
As for `CCC[C@@H]1C[C@@H](C(=O)N[C@@H]([C@H]2O[C@H](SC)[C@H](O)[C@@H](O)[C@H]2O)[C@@H](C)O)N(C)C1`, the results for the Potency with CP215 and in the assay with CP256 were 2.69 µM (active) and 0.398 µM (active), respectively. Also, the Potency result in the assay on CP250 is “inactive”.
Consider `Cn1c(NCCN(CCO)CCCc2ccc([N+](=O)[O-])cc2)cc(=O)n(C)c1=O`, for which the Potency result in the assay with CP211, with CP215, in the assay with CP217, with CP237, with CP238 and in the assay on CP250 was “inactive” each time. Further, the Potency entry in the assay with CP252 and in the assay with CP256 was “inactive” each time.
As for `Nc1nc(Cl)nc2c1ncn2[C@H]1C[C@H](O)[C@@H](CO)O1`, the Potency result in the assay on CP217, with CP237, with CP238, with CP247, in the assay on CP250 and in the assay with CP252 was “inactive” each time. The Potency result in the assay on CP256 was “inactive”.
Take `Cc1cc(C2CCCCC2)n(O)c(=O)c1`: the Potency with CP211 was 6.42 µM (active); with CP215 it was 1.02 µM (active); in the assay on CP217, 3.55 µM (active); with CP252, 3.55 µM (active).
With `CCCCC(CC)COC(=O)C(C#N)=C(c1ccccc1)c1ccccc1` (stereo not drawn), the Potency result in the assay on CP211, with CP238 and in the assay with CP252 was “inactive” in each case. The Potency in the assay on CP256 is 8.91 µM (active).
For the compound `O=C(OC1C[C@H]2CC[C@@H](C1)[N+]21CCCC1)C(O)(c1ccccc1)c1ccccc1` (stereo partly drawn), the values for the Potency with CP211, with CP238 and in the assay on CP256 were 1.9 µM (active), 3.55 µM (active) and 3.55 µM (active), respectively.
As to `Cc1ccc(NC(=O)c2ccc(CN3CCN(C)CC3)cc2)cc1Nc1nccc(-c2cccnc2)n1`, the figures for the Potency in the assay with CP217 and in the assay on CP237 were 11.2 µM (active) and 8.91 µM (active), respectively.
